The campaign covered roughly 370,000 compounds. About 3,800 (1%) were called active. What follows is part of a selection rich in actives, with near analogues and random picks from the rest. Values without a mark were called inactive. Rule as the data show it: active = activation above about 7.8%; inactive = the rest.
Experiment: SMARCA2 (BRM) function activators, primary screen, cell-based, luminescence, high throughput (AID 652017);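 also: 0% = vehicle wells and 100% = reference activator wells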
Conditions: MG213 cells, MMTV-luciferase reporter, dexamethasone, overnight; at 9.1 µM; stronger effect = higher value

| SMILES | activation |
| --- | --- |
| Cc1cc(C)c2c(c1)NP(=S)(c1ccccc1)N2 (stereo not given) | 9.88% (active) |
| COP(=O)(Sc1ccccc1)C(Cc1ccccc1)NC(=O)OCc1ccccc1 (stereo not given) | 0.4% |
| COc1cccc(C(=O)N2C[C@H]3C[C@@H](C2)c2cccc(=O)n2C3)c1 | 0.48% |
| O=C(N/N=C/c1c(O)n(C2CC2)c(=S)[nH]c1=O)c1ccccc1 | 5.22% |
| Cc1ccccc1CCC[C@@H](CC1CCCCC1)CN(C)C(=O)Oc1ccccc1 | 0.55% |
| O=C(N/N=C/c1c(O)n(Cc2ccccc2)c(=O)[nH]c1=O)c1ccccc1 | 8.1% (active) |
| O=C1CC(=O)N(Cc2ccccc2)C(=O)N1CCCCCCN1C(=O)CC(=O)N(Cc2ccccc2)C1=O | 1.8% |
| NCC(O)c1ccc(O)cc1 (stereo not given) | -0.14% |
| COc1ccc2c(c1)NP(=S)(c1ccccc1)N2 (stereo not given) | 0.4% |
| O=C(N/N=C/c1c(O)n(C2CC2)c(=S)[nH]c1=O)c1ccccc1Cl | 1.16% |

Source: PubChem BioAssay AID652017 (The Scripps Research Institute Molecular Screening Center, 2013)
